# Screens (PubChem)
# Cy5 interf NS3h – counter-screen for HCV NS3 helicase inhibitors: fluorescence interference. Cy5-dT15 DNA with NS3h; actives lie on both sides; signal over control mean, under 1 quenches. fluorescence interference ratio at 100 µM. hit rate 6% among 16,000. AID 720488;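 active = compound fluorescence over control fluorescence at most 0.8, a quencher, or at least a set upper limit, an enhancer; inactive = ratio between 0.8 and the set upper limit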
# HCV NS3h FP – blocks HCV NS3 helicase binding to DNA; NS3h Cy5-dT15 DNA binding, fluorescence polarization; inhibition, % at 100 µM; hit rate 1.6% among 16,000; AID 687043;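 active = inhibition above the average over every tested compound plus 3 SD, cut at about 40% in these data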
# The depositor's hits bear a star. Compounds with a hit are over-represented: about 6.8% of the library has one in this group of screens.
SMILES,Cy5 interf NS3h,HCV NS3h FP
Cc1c(Br)c([N+](=O)[O-])nn1CC(=O)N1CCc2ccccc2C1,0.56*,12
Cc1ccc(C(=O)Nc2nc3ccccc3n2Cc2ccc(Cl)cc2)cc1,1.1,-10
CN(C)c1ccc(NC(=O)c2cc(Cl)ccc2Cl)cc1,0.99,45*
COc1cc(C(=O)NCCC(C)C)c([N+](=O)[O-])cc1OC,0.98,3
O=CNC1CCCc2c1[nH]c1ccc(C(F)(F)F)cc21 (stereo unspecified),0.97,1
O=C(C1=C(O)C(=O)N(c2nncs2)C1c1cccc([N+](=O)[O-])c1)c1cccs1 (stereo unspecified),0.85,3
COCCNC(=O)c1cnn2c1NC(c1ccc(OC)c(OC)c1)CC2C(F)(F)F (stereo unspecified),0.94,-10
O=C(NC(=S)Nc1ccc(Br)cn1)c1ccco1,1,7
COC(=O)c1cc2nc(-c3ccc(OC)cc3)cc(C(F)(F)F)n2n1,1,1
CCC(C(=O)Nc1nc2ccccc2s1)c1ccccc1 (stereo unspecified),1.1,-6
Cc1cc([N+](=O)[O-])ccc1-c1ccc(C(=O)Nc2ccc(Cl)cn2)o1,0.77*,-14
COc1cc(/C=C2/C(=O)N(c3ccccc3)N=C2C)cc([N+](=O)[O-])c1O,0.93,4
Nc1cccc(C(=O)Nc2ccccc2)c1,0.99,1
COc1cccc(C2c3c(-c4ccccc4)n[nH]c3C(=O)N2c2ccccc2)c1 (stereo unspecified),1.1,4
COc1cccc(NC(=O)/C(=C/c2ccc(C)o2)NC(=O)c2ccccc2)c1,0.71*,15
O=C(Nc1cccc(C(F)(F)F)c1)c1cnn2c(C(F)(F)F)cc(-c3cccs3)nc12,0.66*,8
CC(=O)Nc1ccc(NC(=O)CN2C(=O)c3ccccc3C2=O)cc1,1.1,19
CC(=O)c1ccc(-n2c(C)ccc2-c2ccccc2)cc1,1,6
O=C1NC(=S)N(c2ccc(Cl)cc2)C(=O)C1=Cc1ccsc1,0.89,26
CCC(C)NC(=O)NS(=O)(=O)c1ccccc1Cl (stereo unspecified),0.97,-1
Cc1ccc(C2CC(C(F)(F)F)n3nc(C(=O)Nc4ccc(C(C)O)cc4)cc3N2)cc1 (stereo unspecified),0.64*,8
O=C1C(=O)N(CCCn2ccnc2)C(c2cccc([N+](=O)[O-])c2)C1=C(O)c1ccc(Cl)cc1 (stereo unspecified),0.98,1
NC(=O)c1cc2nc(-c3cccs3)cc(C(F)(F)F)n2n1,0.66*,11
COC(=O)c1cc(C(=O)Nc2nc3ccccc3s2)cc([N+](=O)[O-])c1,0.53*,-6
COc1ccc(N(CC(=O)Nc2cccc(Cl)c2)S(C)(=O)=O)cc1,1.2,3
SMILES,Cy5 interf NS3h,HCV NS3h FP
COc1ccccc1C=C1C(=O)c2ccccc2C1=O,0.99,26
CCN1C(=O)/C(=C\c2ccc(-c3ccc(I)cc3)o2)SC1=S,0.72*,9
CC(=O)Nc1ccc(NS(=O)(=O)c2cc(Cl)ccc2Cl)cc1,0.99,1
COc1ccc(S(=O)(=O)N(CC(=O)Nc2ccccc2C(F)(F)F)Cc2ccccc2)cc1OC,0.63*,14
O=C1NC(=S)NC(=O)C1=Cc1ccccc1OCc1ccc([N+](=O)[O-])cc1,0.68*,30
Nc1ccc(Oc2ccc(N)c(N)c2)cc1,0.19*,-10
Cc1cccc(Nc2cc(C)c(C#N)c3nc4ccccc4n23)c1,1.1,4
CC(=O)c1ccc(NC(=S)NC(=O)c2ccccc2)cc1,0.89,24
Cc1ccc(OCc2nc(-c3cccnc3)no2)c(Br)c1,1,14
O=[N+]([O-])c1ccc2c(c1)ONC(c1ccc(Cl)cc1)=N2,0.67*,22
O=C(CC1SC(=O)NC1=O)Nc1ccc(C(=O)O)cc1 (stereo unspecified),1.1,18
COc1cc(/C=C2\SC(=S)N(C(C)C(=O)O)C2=O)ccc1O (stereo unspecified),1,14
COc1ccc(NC(=O)CSc2nc3ccccc3[nH]2)c(OC)c1,0.71*,10
Nc1ccc(C(=O)NCCNCCNC(=O)c2ccc(N)cc2)cc1,0.8*,15
CN(C)C(=O)NC(NC(=O)N(C)C)C(=O)c1ccccc1,0.91,8
COc1ccc(-c2cc(C(F)(F)F)n3nc(C(=O)N4CCc5ccccc5C4)cc3n2)cc1,0.97,9
